Assay results published in PubChem BioAssay (Tox21).
Several values for one entry are separate records, joined by “and”; a condition that tells them apart may be missing. Equal values may be shown once. Records with an inconclusive call do not appear. A call without a number means that no potency is given here. Where a structure was tested more than once in an assay, its records may differ in their call. Activity calls are given as the source filed them. Unless noted, the call rests on the fitted dose curve; in most records, active means well fitted curve in the direction sought with a large enough effect in the repeat runs; inconclusive means weak or mixed curves; inactive means no such curve, though single readings can be large; an effect the other way counts as inactive or inconclusive.

Legend:
[1] = qHTS assay to identify small molecule antagonists of the glucocorticoid receptor (GR) signaling pathway - cell viability counter screen (AID 720693); further: nearly all actives have a fitted effect of over 55% in size
[2] = qHTS assay for identifying genotoxic compounds that show differential cytotoxicity against isogenic chicken DT40 cell lines with known DNA damage response pathways - wild type cell line (AID 743012); further: nearly all actives have a fitted effect of over 60% in size; further: potency means the concentration at half of the fitted maximal effect
How it was run: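 Viability by ATP luminescence (CellTiter-Glo, 30 min RT) after 40 h compound treatment at 37 C/5% CO2, using 300 parental DNA repair-proficient DT40 cells per well.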

[3] = qHTS assay for identifying genotoxic compounds that show differential cytotoxicity against isogenic chicken DT40 cell lines with known DNA damage response pathways - Rev3 mutant cell line (AID 743014); further: nearly all actives have a fitted effect of over 55% in size; further: potency means the concentration at half of the fitted maximal effect
[4] = qHTS assay for identifying genotoxic compounds that show differential cytotoxicity against isogenic chicken DT40 cell lines with known DNA damage response pathways - Rad54/Ku70 mutant cell line (AID 743015); further: nearly all actives have a fitted effect of over 60% in size; further: potency means the concentration at half of the fitted maximal effect
[5] = qHTS assay to identify small molecule antagonists of the androgen receptor (AR) signaling pathway - cell viability counter screen (AID 743033; further: nearly all actives have a fitted effect of over 45% in size)
[6] = qHTS assay to identify small molecule antagonists of the androgen receptor (AR) signaling pathway using the MDA cell line - cell viability counter screen (AID 743041; further: nearly all actives have a fitted effect of over 45% in size)
How it was run: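 Viability read by CellTiter-Fluor fluorescence in the same wells as the antagonist screen, added after 15.5 h of a 16 h, 37C exposure. Human breast carcinoma MDA-kb2 AR-luc cells, compounds co-dosed with agonist R1881.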

[7] = target: Androgen receptor (Homo sapiens) (UniProt P10275); assay: qHTS assay to identify small molecule antagonists of the androgen receptor (AR) signaling pathway (AID 743035; active means well fitted inhibition curve with a large enough effect in the signal ratio in the repeat runs, not every such curve was filed as active; the % refers to the signal ratio; further: potency means the concentration at half of the fitted maximal effect)
How it was run: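 Antagonist mode: AR-bla HEK293 cells co-treated with test compounds and agonist R1881 for 16 h at 37C, 5% CO2. Beta-lactamase activity read as FRET fluorescence after 2 h room-temperature substrate loading.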

[8] = target: Androgen receptor (Homo sapiens) (UniProt P10275); assay: qHTS assay to identify small molecule agonists of the androgen receptor (AR) signaling pathway (AID 743036; active means well fitted activation curve with a large enough effect in the signal ratio in the repeat runs, with a control signal flat, not every such curve was filed as active; the % refers to the signal ratio)
How it was run: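 In this Tox21 qHTS, 2,000 HEK293 AR-bla cells per well were incubated with compounds for 16 h at 37C and 5% CO2. Fluorescence intensity was recorded 2 h after adding LiveBLAzer B/G FRET substrate at room temperature.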

[9] = target: Androgen receptor (Homo sapiens) (UniProt P10275); assay: qHTS assay to identify small molecule agonists of the androgen receptor (AR) signaling pathway using the MDA cell line (AID 743040; further: nearly all actives have a fitted effect of over 20% in size)
How it was run: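 Luciferase agonist assay: 16 h compound exposure at 37C without CO2 in MDA-kb2 AR-luc cells, whose MMTV promoter responds to both AR and GR. Luminescence measured after 30 min room-temperature incubation with ONE-Glo.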

[10] = target: Androgen receptor (Homo sapiens) (UniProt P10275); assay: qHTS assay to identify small molecule antagonists of the androgen receptor (AR) signaling pathway using the MDA cell line (AID 743042; further: nearly all actives have a fitted effect of over 55% in size; further: potency means the concentration at half of the fitted maximal effect)
How it was run: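 Antagonist mode: compounds plus R1881 agonist added to MDA-kb2 AR-luc cells, incubated 16 h at 37C. Luciferase reporter luminescence quantified, with multiplexed CellTiter-Fluor readout for cell viability.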

Chain of Androgen receptor (Homo sapiens) (P10275 whole entry, looked up): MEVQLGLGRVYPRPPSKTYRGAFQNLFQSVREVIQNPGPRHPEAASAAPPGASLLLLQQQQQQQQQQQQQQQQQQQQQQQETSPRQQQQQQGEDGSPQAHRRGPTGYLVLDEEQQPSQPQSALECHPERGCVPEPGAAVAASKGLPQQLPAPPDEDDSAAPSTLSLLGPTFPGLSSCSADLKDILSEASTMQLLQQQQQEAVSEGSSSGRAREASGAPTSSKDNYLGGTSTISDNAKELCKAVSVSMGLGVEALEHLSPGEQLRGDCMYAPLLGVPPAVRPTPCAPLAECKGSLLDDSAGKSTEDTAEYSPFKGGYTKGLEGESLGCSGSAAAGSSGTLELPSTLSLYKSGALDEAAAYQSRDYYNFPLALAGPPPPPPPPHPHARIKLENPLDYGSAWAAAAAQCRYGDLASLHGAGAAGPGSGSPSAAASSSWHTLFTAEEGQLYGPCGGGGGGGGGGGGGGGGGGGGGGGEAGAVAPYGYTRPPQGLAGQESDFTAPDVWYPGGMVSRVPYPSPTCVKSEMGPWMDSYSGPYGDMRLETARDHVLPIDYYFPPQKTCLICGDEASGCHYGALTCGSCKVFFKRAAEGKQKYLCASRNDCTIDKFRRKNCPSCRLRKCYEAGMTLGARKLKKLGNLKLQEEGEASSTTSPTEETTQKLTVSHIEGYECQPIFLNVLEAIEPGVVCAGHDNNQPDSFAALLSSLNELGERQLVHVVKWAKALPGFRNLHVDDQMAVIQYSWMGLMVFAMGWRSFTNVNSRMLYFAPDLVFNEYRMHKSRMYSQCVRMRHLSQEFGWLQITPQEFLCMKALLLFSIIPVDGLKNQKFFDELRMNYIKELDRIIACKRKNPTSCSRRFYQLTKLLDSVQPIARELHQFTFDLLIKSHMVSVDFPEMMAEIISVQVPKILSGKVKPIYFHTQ

In the case of `CCN(CC)CCOC(=O)c1ccc(N)cc1`, the Potency [1] is reported as “inactive”, the Potency [2] is reported as “inactive” and the Potency [3] is reported as “inactive”. The Potency [4] was “inactive”, the outcome [5] was “inactive” and the Potency [6] was “inactive”.
In the case of `CC(O)COc1ccccc1` (configuration not stated), the Potency [1] is reported as “inactive”, the Potency [2] is reported as “inactive” and the Potency [3] is reported as “inactive”. The Potency [4] was “inactive”, the outcome [5] was “inactive” and the Potency [7] was “inactive”. For the same molecule, the outcome [8] was “inactive”, the Potency [9] was “inactive” and the Potency [6] was “inactive”. For the same molecule, the Potency [10] was “inactive”.
In the case of `Cc1cccc(C)c1O`, the Potency [1] is reported as “inactive”, the Potency [2] is reported as “inactive” and the Potency [3] is reported as “inactive”. For the same molecule, the Potency [4] was “inactive”, the outcome [5] was “inactive” and the Potency [7] was “inactive”. For the same molecule, the outcome [8] was “inactive”, the Potency [9] was “inactive” and the Potency [6] was “inactive”. For the same molecule, the Potency [10] was “inactive”.
In the case of `NC(=O)OCC(COC(N)=O)c1ccccc1`, the Potency [1] is reported as “inactive”, the Potency [2] is reported as “inactive” and the Potency [3] is reported as “inactive”. The Potency [4] was “inactive”, the outcome [5] was “inactive” and the Potency [7] was “inactive”. For the same molecule, the outcome [8] was “inactive”, the Potency [9] was “inactive” and the Potency [6] was “inactive”. The Potency [10] was “inactive”.
In the case of `NCCNc1cccc2ccccc12`, the Potency [1] is reported as “inactive”, the Potency [2] is reported as “inactive” and the Potency [3] is reported as “inactive and 54.4 µM (active)”. For the same molecule, the Potency [4] was “inactive”, the outcome [5] was “inactive” and the Potency [7] was “inactive”. For the same molecule, the outcome [8] was “inactive”, the Potency [9] was “inactive” and the Potency [6] was “inactive”. For the same molecule, the Potency [10] was “inactive and 54.4 µM (active)”.
In the case of `Cc1cccc(Nc2cc(Cl)nc(SCC(=O)O)n2)c1C`, the Potency [1] is reported as “inactive”, the Potency [2] is reported as “inactive” and the Potency [3] is reported as “inactive”. For the same molecule, the Potency [4] was “inactive”, the outcome [5] was “inactive” and the Potency [7] was “inactive”. For the same molecule, the Potency [9] was “inactive”, the Potency [6] was “inactive” and the Potency [10] was “inactive”.
With `COc1ccc(O)cc1` the Potency [1] was “inactive”, the Potency [2] was “inactive” and the Potency [3] was “inactive”. The Potency [4] was “inactive”, the outcome [5] was “inactive” and the Potency [7] was “inactive”. The outcome [8] was “inactive”, the Potency [9] was “inactive” and the Potency [6] was “inactive”. For the same molecule, the Potency [10] was “inactive”.
With `c1ccc2[nH]c(-c3cscn3)nc2c1` the Potency [1] was “inactive”, the Potency [2] was “inactive and 69 µM (active)” and the Potency [3] was “inactive and 54.5 µM (active)”. For the same molecule, the Potency [4] was “inactive and 48.6 µM (active)”, the outcome [5] was “inactive” and the Potency [7] was “inactive”. For the same molecule, the outcome [8] was “inactive”, the Potency [9] was “inactive” and the Potency [6] was “inactive”. For the same molecule, the Potency [10] was “inactive”.
In the case of `CC(=O)c1ccc(S(=O)(=O)NC(=O)NC2CCCCC2)cc1`, the Potency [1] is reported as “inactive”, the Potency [2] is reported as “inactive” and the Potency [3] is reported as “inactive”. For the same molecule, the Potency [4] was “inactive”, the outcome [5] was “inactive” and the Potency [7] was “inactive”. For the same molecule, the outcome [8] was “inactive”, the Potency [9] was “inactive” and the Potency [6] was “inactive”. For the same molecule, the Potency [10] was “inactive”.
With `CC(=O)Oc1ccccc1C(=O)O` the Potency [1] was “inactive”, the Potency [2] was “inactive” and the Potency [3] was “inactive”. The Potency [4] was “inactive”, the outcome [5] was “inactive” and the Potency [7] was “inactive”. The outcome [8] was “inactive”, the Potency [9] was “inactive” and the Potency [6] was “inactive”. For the same molecule, the Potency [10] was “inactive”.
For `NC(=O)N1c2ccccc2C=Cc2ccccc21`, the Potency [1] was “inactive”, the Potency [2] was “inactive and 30.6 µM (active)” and the Potency [3] was “inactive and 30.6 µM (active)”. The Potency [4] was “inactive and 54.5 µM (active)”, the outcome [5] was “inactive” and the Potency [6] was “inactive”.
With `CCOCCO` the Potency [1] was “inactive”, the Potency [2] was “inactive” and the Potency [3] was “inactive”. For the same molecule, the Potency [4] was “inactive”, the outcome [5] was “inactive” and the Potency [6] was “inactive”.
In the case of `CCCCOCCOCCSC#N`, the Potency [1] is reported as “inactive”, the Potency [2] is reported as “inactive” and the Potency [3] is reported as “inactive”. For the same molecule, the Potency [4] was “inactive”, the outcome [5] was “inactive” and the Potency [6] was “inactive”.
In the case of `CC(C)=CCC/C(C)=C/CO`, the Potency [1] is reported as “inactive”, the Potency [2] is reported as “inactive” and the Potency [3] is reported as “inactive”. The Potency [4] was “inactive”, the outcome [5] was “inactive” and the outcome [8] was “inactive”. For the same molecule, the Potency [6] was “inactive”.
For `COc1cc(C=O)ccc1O`, the Potency [1] was “inactive”, the Potency [2] was “inactive” and the Potency [3] was “inactive”. For the same molecule, the Potency [4] was “inactive”, the outcome [5] was “inactive” and the outcome [8] was “inactive”. The Potency [9] was “inactive”, the Potency [6] was “inactive” and the Potency [10] was “inactive”.
With `O=c1cc[nH]c(=O)[nH]1` the Potency [1] was “inactive”, the Potency [2] was “inactive” and the Potency [3] was “inactive”. For the same molecule, the Potency [4] was “inactive”, the outcome [5] was “inactive” and the Potency [6] was “inactive”.
In the case of `COC(=O)c1ccc(O)cc1`, the Potency [1] is reported as “inactive”, the Potency [2] is reported as “inactive” and the Potency [3] is reported as “inactive”. For the same molecule, the Potency [4] was “inactive”, the outcome [5] was “inactive” and the Potency [6] was “inactive”.
For `COCC(C)N` (configuration not stated), the Potency [1] was “inactive”, the Potency [2] was “inactive” and the Potency [3] was “inactive”. The Potency [4] was “inactive”, the outcome [5] was “inactive” and the Potency [7] was “inactive”. The outcome [8] was “inactive”, the Potency [9] was “inactive” and the Potency [6] was “inactive”. The Potency [10] was “inactive”.
With `CCn1cc(C(=O)O)c(=O)c2ccc(C)nc21` the Potency [1] was “inactive”, the Potency [2] was “inactive” and the Potency [3] was “inactive”. The Potency [4] was “inactive”, the outcome [5] was “inactive” and the Potency [6] was “inactive”.
With `CN(C)Cc1cc(CN(C)C)c(O)c(CN(C)C)c1` the Potency [1] was “inactive”, the Potency [2] was “inactive” and the Potency [3] was “inactive”. The Potency [4] was “inactive”, the outcome [5] was “inactive” and the Potency [7] was “inactive”. For the same molecule, the outcome [8] was “inactive”, the Potency [9] was “inactive” and the Potency [6] was “inactive”. For the same molecule, the Potency [10] was “inactive”.
For `COc1cc2c(c(OC)c1OC)-c1ccc(OC)c(=O)cc1[C@@H](NC(C)=O)CC2`, the Potency [1] was “inactive”, the Potency [2] was 66.8 nM (active) and 13.5 nM (active) and 7.7 nM (active) and the Potency [3] was 66.8 nM (active) and 12 nM (active) and 7.7 nM (active). For the same molecule, the Potency [4] was 84.1 nM (active) and 10.7 nM (active) and 7.7 nM (active), the outcome [5] was “inactive” and the Potency [7] was 60.1 nM (active). For the same molecule, the Potency [9] was “inactive”, the Potency [6] was “inactive” and the Potency [10] was “inactive”.
For `O=C1OC(c2ccc(O)cc2)(c2ccc(O)cc2)c2ccccc21`, the Potency [1] was “inactive”, the Potency [2] was 38.3 µM (active) and the Potency [3] was 17.1 µM (active). The Potency [4] was 27.1 µM (active), the outcome [5] was “inactive” and the outcome [8] was “inactive”. The Potency [9] was “inactive”, the Potency [6] was “inactive” and the Potency [10] was “inactive”.
For `CC(C)Cc1ccc(C(C)C(=O)O)cc1` (configuration not stated), the Potency [1] was “inactive”, the Potency [2] was “inactive” and the Potency [3] was “inactive”. The Potency [4] was “inactive”, the outcome [5] was “inactive” and the Potency [6] was “inactive”.
With `COc1cc(O)c(C(=O)c2ccccc2)cc1S(=O)(=O)O` the Potency [1] was “inactive”, the Potency [2] was “inactive” and the Potency [3] was “inactive”. The Potency [4] was “inactive”, the outcome [5] was “inactive” and the Potency [7] was “inactive”. The outcome [8] was “inactive”, the Potency [6] was “inactive” and the Potency [10] was “inactive”.
In the case of `O=C(OCc1ccccc1)c1ccccc1`, the Potency [1] is reported as “inactive”, the Potency [2] is reported as “inactive” and the Potency [3] is reported as “inactive”. The Potency [4] was “inactive”, the outcome [5] was “inactive” and the Potency [6] was “inactive”.
For `O=C(O)CCCCC1CCSS1` (configuration not stated), the Potency [1] was “inactive”, the Potency [2] was “inactive” and the Potency [3] was “inactive”. For the same molecule, the Potency [4] was “inactive”, the outcome [5] was “inactive” and the Potency [6] was “inactive”.
